# Data: PubChem BioAssay
# Active and inactive are the calls of the source.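 Rule for the calls: active = mean z-score across replicates of 1.96 or higher in either the MELAS or the Rieske mutant cell line; inactive = the rest.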
# Assay: survival rescue of mitochondrial mutant cells in low glucose, primary screen, MELAS cybrids, Rieske KO mouse fibroblasts, CellTiter-Glo (AID 1508586);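 note: test concentration not given here; z relative to plate mean and SD of compound and empty wells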
# Settings: MELAS cybrid survival, CellTiter-Glo 48 h, stronger effect = higher value
row,SMILES,z-score
1,O=C(O)c1ccc(-c2ccccc2[N+](=O)[O-])o1,-0.508 (inactive)
2,COc1ccc(CC(C)NCC(O)c2ccc(O)c(NC=O)c2)cc1 (configuration not stated),0.143 (inactive)
3,CN(Cc1cnc2ccccc2n1)C(=O)Nc1n[nH]c(-c2ccco2)n1,-0.974
4,Cc1nc(C(=O)O)nn1-c1cc(Cl)cc(Cl)c1,-0.498 (inactive)
5,O=C(Nc1c[nH]c2ccccc12)c1cccnc1,-0.289 (inactive)
6,O=S(=O)(O)CCN1CCOCC1,-0.907 (inactive)
7,COc1ncccc1-c1cnn(CC(=O)Nc2cc(-c3ccccn3)nn2C)c1,-0.417 (inactive)
8,O=c1cc(-c2ccncc2)nc(-c2cccc(CN3CCCC(CO)C3)c2)[nH]1 (configuration not stated),-0.423 (inactive)
9,CSc1n[nH]c(-c2ccc(Cl)cc2)n1,1.97 (active)
10,Cc1cc(NC(=O)Cn2ccc(-c3ncnn3C)n2)n(C2CCCCC2)n1,0.129 (inactive)
11,COc1cccc(-n2cc(-c3ccnc(NCCc4cnc[nH]4)n3)cn2)c1,-0.718 (inactive)
12,CC(=O)N1CCCC(Cn2cnc3scc(-c4cc(C)ccc4C)c3c2=O)C1 (configuration not stated),-0.328 (inactive)
13,Cc1cnc(CN(C)C(=O)c2n[nH]c3ccccc23)[nH]1,0.305 (inactive)
14,Nc1ncccc1OCc1ccccc1,-0.968 (inactive)
15,COc1ccccc1-c1cnn(CC(=O)Nc2cc(C)nn2C)c1,0.116 (inactive)
16,COc1cccc2c(=O)n(Cc3ccc4nonc4c3)cnc12,0.215 (inactive)
17,OCC1OC(Oc2cc(O)cc(C=Cc3ccc(O)cc3)c2)C(O)C(O)C1O (configuration not stated),-0.124 (inactive)
18,Cn1nc(-c2cccnc2)c2[nH]c(-c3ccc4c(c3)OCCO4)nc21,12.6 (active)
19,Cc1cc(CN(C)C(=O)c2cc(-c3cnn(C(C)C)c3)nc3cc(F)ccc23)on1,-1.12 (inactive)
20,Cn1nc(C(C)(C)C)cc1NC(=O)Cn1cc(-c2ccccc2N)cn1,0.154 (inactive)
21,O=C(O)CCC(=O)Nc1ccc(Br)cn1,0.399 (inactive)
22,Cc1nn(C)c(C)c1-c1ccnc(NCCOCCO)n1,0.0151 (inactive)

# Same assay, conditions: Rieske KO mouse fibroblast survival, CellTiter-Glo 72 h
row,SMILES,z-score
1,OB(O)c1cc2ccccc2s1,0.539
2,O=C(O)c1sccc1S(=O)(=O)Nc1ccc(Cl)cc1,-0.438
3,COc1ccc2c(c1)CCN(C(=O)Nc1n[nH]c(-c3ccco3)n1)C2,3.56
4,Cc1ccc(NC(=O)NCCSCc2ccc(CN(C)C)o2)cc1Cl,-0.401
5,CSCCC(NC(C)=O)C(=O)O (configuration not stated),-0.087
6,Cc1ccc(NC(=O)c2ccc3nccnc3c2)cn1,-0.47
7,Cn1c(=O)ccc2ccccc21,0.0614
8,COc1cccc(Cc2noc(-c3nccc4ccccc34)n2)c1,-0.0974
9,Cc1csc(CNc2nccc(-c3cn(C)nc3C)n2)n1,0.16
10,O=C(NCCc1ccco1)c1cc(C2CC2)[nH]n1,0.504
11,Cc1cc(-c2cnn(CC(=O)Nc3ccnn3Cc3ccccc3)c2)nc(N)n1,0.0522
12,O=C(Nc1n[nH]c(Cc2ccccc2)n1)N1CCN(c2ncccn2)CC1,4
13,Cc1cc(C)n(CCCNc2ncc(C)c(-c3cnn(C)c3)n2)n1,0.144
14,c1cc(-c2nc(Cc3ccsc3)no2)c2nccnc2c1,1.15
15,O=C(Nc1nncs1)NC1Cc2ccccc2C1,-0.221
16,COc1ccccc1-c1ccc(C(=O)O)o1,0.506
17,COc1ccc(C(=O)N2CCN(C(=O)c3ccc4sc(N)nc4c3)CC2)cc1,-0.192
18,CC1(C)OC2CO[C@@]3(COS(N)(=O)=O)OC(C)(C)OC3C2O1 (some centres not stated),-0.659
19,O=C(O)c1ccc(-c2ccccc2[N+](=O)[O-])o1,-0.463
20,COc1ccc(CC(C)NCC(O)c2ccc(O)c(NC=O)c2)cc1 (configuration not stated),-0.0828

row,SMILES,z-score
1,CN(Cc1cnc2ccccc2n1)C(=O)Nc1n[nH]c(-c2ccco2)n1,3.4
2,Cc1nc(C(=O)O)nn1-c1cc(Cl)cc(Cl)c1,-0.479
3,O=C(Nc1c[nH]c2ccccc12)c1cccnc1,-0.312
4,O=S(=O)(O)CCN1CCOCC1,-0.75
5,COc1ncccc1-c1cnn(CC(=O)Nc2cc(-c3ccccn3)nn2C)c1,0.201
6,O=c1cc(-c2ccncc2)nc(-c2cccc(CN3CCCC(CO)C3)c2)[nH]1 (configuration not stated),0.0738
7,CSc1n[nH]c(-c2ccc(Cl)cc2)n1,-0.569
8,Cc1cc(NC(=O)Cn2ccc(-c3ncnn3C)n2)n(C2CCCCC2)n1,-0.435
9,COc1cccc(-n2cc(-c3ccnc(NCCc4cnc[nH]4)n3)cn2)c1,0.696
10,CC(=O)N1CCCC(Cn2cnc3scc(-c4cc(C)ccc4C)c3c2=O)C1 (configuration not stated),-0.378
11,Cc1cnc(CN(C)C(=O)c2n[nH]c3ccccc23)[nH]1,-0.304
12,Nc1ncccc1OCc1ccccc1,-0.912
13,COc1ccccc1-c1cnn(CC(=O)Nc2cc(C)nn2C)c1,-1.22
14,COc1cccc2c(=O)n(Cc3ccc4nonc4c3)cnc12,-0.341
15,OCC1OC(Oc2cc(O)cc(C=Cc3ccc(O)cc3)c2)C(O)C(O)C1O (configuration not stated),-0.651
16,Cn1nc(-c2cccnc2)c2[nH]c(-c3ccc4c(c3)OCCO4)nc21,3.9
17,Cc1cc(CN(C)C(=O)c2cc(-c3cnn(C(C)C)c3)nc3cc(F)ccc23)on1,0.385
18,Cn1nc(C(C)(C)C)cc1NC(=O)Cn1cc(-c2ccccc2N)cn1,-0.442
19,O=C(O)CCC(=O)Nc1ccc(Br)cn1,-0.113
20,Cc1nn(C)c(C)c1-c1ccnc(NCCOCCO)n1,-0.129
